Measurements from the supplement of paper PMC8773631.
Where a name gives a salt, the structure may show the parent alone. ± gives the uncertainty stated by the source.

What follows are molecules tested on NCC-MFS5-C1 (assay: cell viability relative to DMSO control; higher = less growth inhibition). Details: 10 µM; treatment time: 3 days.
Protocol: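 NCC-MFS5-C1 myxofibrosarcoma cells (1x10^4 per well, 384-well) were treated on day 2 with 10 µM of each drug. On day 5, viability was read by CCK-8 absorbance at 450 nm and normalised to the DMSO control (%), n = 2.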
`CS(=O)(=O)OCCCCOS(C)(=O)=O` [Busulfan] showed a cell viability of 83.3%.
`O=c1[nH]cc(F)c(=O)[nH]1` [Fluorouracil (5-Fluoracil, 5-FU)] showed a cell viability of 78.9 ± 19%.
In the case of `CC[C@H](Nc1ncnc2[nH]cnc12)c1nc2cccc(F)c2c(=O)n1-c1ccccc1` [CAL-101 (Idelalisib, GS-1101)], the cell viability is reported as 72.3 ± 6.2%.
`CC(C)C[C@H](NC(=O)[C@H](Cc1ccccc1)NC(=O)c1cnccn1)B(O)O` [Bortezomib (PS-341)] was tested, and the cell viability was 4.89 ± 1.4%.
In the case of `COc1cccc2c1C(=O)c1c(O)c3c(c(O)c1C2=O)C[C@@](O)(C(=O)CO)C[C@@H]3O[C@H]1C[C@H](N)[C@H](O)[C@H](C)O1` [Doxorubicin (Adriamycin)], the cell viability is reported as 37.47 ± 0.32%.
`CC#CCn1c(N2CCC[C@@H](N)C2)nc2c1c(=O)n(Cc1nc(C)c3ccccc3n1)c(=O)n2C` [Linagliptin] was tested, and the cell viability was 92.8 ± 5.3%.
In the case of `Cc1ccc(-n2[nH]c(C)c(N=Nc3cccc(-c4cccc(C(=O)O)c4)c3O)c2=O)cc1C` [Eltrombopag Olamine], the cell viability is reported as 111 ± 5.6%.
`CN1c2cc(O)c(N=NC(N)=O)cc2CC1S(=O)(=O)O` (stereo unspecified) [Carbazochrome sodium sulfonate (AC-17)] showed a cell viability of 78.6 ± 7.6%.
`O=C(O)C(=O)O.[NH-][C@@H]1CCCC[C@H]1[NH-].[Pt+2]` [Oxaliplatin] showed a cell viability of 72.7 ± 2.5%.
`COc1ccc(C2=N[C@@H](c3ccc(Cl)cc3)[C@@H](c3ccc(Cl)cc3)N2C(=O)N2CCNC(=O)C2)c(OC(C)C)c1` [Nutlin-3] gave a cell viability of 88.6 ± 1.8%.
For `CC(=O)[C@]1(O)Cc2c(O)c3c(c(O)c2[C@@H](O[C@H]2C[C@H](N)[C@H](O)[C@H](C)O2)C1)C(=O)c1ccccc1C3=O` [Idarubicin HCl], the cell viability was 0.409 ± 0.53%.
For `CC(=O)Oc1ccccc1C(=O)O` [Aspirin], the cell viability was 81.4 ± 1.1%.
With `O=[n+]1c(CBr)c(CBr)n([O-])c2ccccc21` [Conoidin A] the cell viability was 86.4 ± 1.1%.
`Nc1nc(F)nc2c1ncn2[C@@H]1O[C@H](COP(=O)(O)O)[C@@H](O)[C@@H]1O` [Fludarabine Phosphate] showed a cell viability of 104 ± 3.5%.
`CNC(=O)c1cc(Oc2ccc(NC(=O)Nc3ccc(Cl)c(C(F)(F)F)c3)c(F)c2)ccn1` [Regorafenib (BAY 73-4506)] was tested, and the cell viability was 85.6 ± 6.8%.
With `Nc1cccc2c1C(=O)N(C1CCC(=O)NC1=O)C2=O` (stereo unspecified) [Pomalidomide] the cell viability was 97.7 ± 6.4%.
Work on `O=c1[nH]c(=O)n(C2CCCO2)cc1F` (stereo unspecified) yielded a cell viability of 88.2 ± 5.4%.
Work on `CC(C)C(=O)Nc1ccc([N+](=O)[O-])c(C(F)(F)F)c1` [Flutamide] yielded a cell viability of 78.3 ± 6%.
With `C#CCC(Cc1cnc2nc(N)nc(N)c2n1)c1ccc(C(=O)N[C@@H](CCC(=O)O)C(=O)O)cc1` (stereo partly specified) [Pralatrexate] the cell viability was 85 ± 4.1%.
Molecule `Fc1ccc(C(c2ccc(F)cc2)N2CCN(C/C=C/c3ccccc3)CC2)cc1` [Flunarizine 2HCl] has a cell viability of 114 ± 12%.
Molecule `COc1cc2c(Oc3ccc(NC(=O)C4(C(=O)Nc5ccc(F)cc5)CC4)cc3F)ccnc2cc1OCCCN1CCOCC1` has a cell viability of 7.35 ± 2%.
In the case of `C=CC(=O)Nc1cccc(Nc2nc(Nc3ccc(N4CCN(C(C)=O)CC4)cc3OC)ncc2C(F)(F)F)c1` [Rociletinib (CO-1686, AVL-301)], the cell viability is reported as 54.97 ± 0.41%.
`CC(C)(C)c1cc(NC(=O)Nc2ccc(-c3cn4c(n3)sc3cc(OCCN5CCOCC5)ccc34)cc2)no1` [Quizartinib (AC220)] showed a cell viability of 57.8 ± 2.7%.
Molecule `Oc1ncnc2[nH]ncc12` [Allopurinol] has a cell viability of 86.2 ± 18%.
`COc1ccc2c(c1OC)C(=O)O[C@@H]2[C@H]1c2c(cc3c(c2OC)OCO3)CCN1C` [Noscapine HCl] showed a cell viability of 75.82 ± 0.21%.
`O=C(Nc1nc2cccc(-c3ccc(CN4CCS(=O)(=O)CC4)cc3)n2n1)C1CC1` [Filgotinib (GLPG0634)] gave a cell viability of 93.1 ± 4.5%.
